From PubChem BioAssay (NCI)
About 83,000 compounds went through this panel and 20% of them were active in at least one assay; those are over-represented in the sample as a whole.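 Assay: single dose, 48 h. Readout: percent growth (0 = no net growth; negative = cell death). Active: <10.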 Unmarked numbers belong to inactive results. The source made the active and inactive calls.

Columns and labels:
Experiment in all cases: NCI-60 one-dose screen, 48 h (100 = growth as untreated, 0 = no growth, -100 = all killed)
Details in all cases: 10 µM unless noted
[1] = tested on: DU-145 prostate
[2] = tested on: K-562 leukemia
[3] = tested on: MALME-3M melanoma
[4] = tested on: MDA-MB-231 breast
[5] = tested on: RXF 393 renal
[6] = tested on: SF-268 CNS
[7] = tested on: SF-295 CNS
[8] = tested on: SF-539 CNS
[9] = tested on: UACC-257 melanoma
[10] = tested on: M14 melanoma

Structure (SMILES)	growth [1]	growth [2]	growth [3]	growth [4]	growth [5]	growth [6]	growth [7]	growth [8]	growth [9]	growth [10]
CC1=C2[C@@H](CC1)[C@]1(C)O[C@@](C(C)C)(C[C@H]1O)[C@H]2OC(=O)C1CC1c1ccccc1 (stereo not given in full)	106%	84.6%	92.2%	78.2%	99.4%	86.1%	92.1%	94.6%	103%	
CC(C)[C@]12O[C@H]1[C@@H]1O[C@]13[C@]1(O[C@H]1C[C@H]1c4c(C(=O)c5ccccc5)oc(OC(=O)c5ccccc5)c4CC[C@@]13C)[C@@H]2O	0.787% (active)	-12.5% (active)	-59.1% (active)	34.3%	-81.1% (active)	-20.7% (active)	8.47% (active)	-40.6% (active)	-25.5% (active)	
COc1ccc(/C=C\c2cc(OC)c(OC)c(OC)c2)cc1NS(=O)(=O)c1ccc(Cl)cc1	94%	36.8%	59.5%	66%	65.8%	79.4%	69.3%	82.6%	69%	
CSc1nc(Cl)cc(N2CC2)n1	110%	120%	105%	106%	111%	99.1%	115%	98.8%	107%	
CNC(=O)Oc1ccc(C(C)(C)C)cc1OC(=O)NC	105%	97.6%	104%	105%	108%	105%	98.6%	103%	92%	
Cc1cc(N(CCCl)CCCl)ccc1C=Nc1ccc(-c2csc(Cc3ccccc3)n2)cc1	57.1%	56.8%	70.8%	83.3%	83.8%	65.6%	13.4%	49.3%	46.2%	
CCCCCSC1C2C(=O)C(Br)=CC13CCNc1c(O)c4c5c(c13)=[N+]2CCC=5C=N4 (stereo not given)	-100% (active)	-32% (active)	-99.5% (active)	-7.12% (active)	-28.5% (active)	-51.7% (active)	20.9%	-79.6% (active)	-79.6% (active)	
O=C(c1cccc(O)c1O)c1cn(Cc2ccc(F)cc2)c2cccc(O)c12	36.2%	22.1%	58.9%	39.1%	70%	26.3%	41.9%	13.8%	34.4%	
COc1ccc2c(c1)c(-c1nc(-c3cn(C)c4ncccc34)cs1)cn2CCCCN1CCCCC1	7.63% (active)	-66.8% (active)	-73.9% (active)	-74.8% (active)	-80.1% (active)	-37.9% (active)	-50.1% (active)	-80.2% (active)	-68.3% (active)	
CCCC(C)C1(CC)C(=O)NC(=O)N(C)C1=O (stereo not given)	107%	102%	90.1%	107%	119%	100%	102%	96.4%	83.6%	
NC1CC2CCCCC2CC1(O)c1ccccc1 (stereo not given)	103%	92.4%	96.1%	99.8%	101%	102%	114%	99.1%	98%	100%
CCCC(=O)O[C@@H]1C[C@H]2C[C@@H](O[C@@H]3O[C@@H](C)[C@@H](O)[C@@H](O)[C@H]3OC)C[C@@H](C[C@@H](C)/C=C/C=C\C[C@@H]3O[C@@H](C[C@@H]3C)[C@@H](O)C[C@H]3C[C@@]1(O)C(=O)O3)O2	48.8%	21.2%	64.7%	86.4%	72.1%	80.1%	7.39% (active)	67.6%	9.61% (active)	69.8%
COC(=O)[C@@H](C)C[C@H](Cc1ccccc1)NC(=O)c1csc([C@@H](C[C@H](C(C)C)N(C)C(=O)[C@H](C)NC(=O)[C@H]2CCCN2C)OC(C)=O)n1	51.6%	11.5%	56.2%	63.6%	21.8%	53.9%	31.1%	39.9%	36.4%	37.5%
NC(N)=N/N=C\c1c[nH]c2ccc(Br)cc12	96.2%	74.6%	76.8%	101%	99%	64.6%	79.9%	84%	69.3%	94.1%
COP(=O)(OC)C(O)c1ccc(Cl)cc1 (stereo not given)	97.9%	117%	101%	123%	108%	94.6%	100%	103%	99.7%	96.4%
CC[C@H](C)[C@H](NC(=O)N[C@@H](C)c1ccccc1)C(=O)N(C)[C@H](C[C@@H](OC(C)=O)c1nc(C(=O)N[C@@H](Cc2ccccc2)C[C@H](C)C(=O)OC)cs1)C(C)C	-4.64% (active)	14%	44.9%	-6.65% (active)	-8.76% (active)	22.2%	5.49% (active)	-27.6% (active)	75.3%	-12.2% (active)
O=C1C(=Cc2cn(Cc3ccccc3)c3ccccc23)C(=O)N(Cc2ccccc2)C(=O)N1Cc1ccccc1	110%	81.5%	105%	89.3%	57.6%	87.5%	34.4%	83.5%	52.9%	104%
O=NN1CCCc2cccc(O)c21	10.8%	9.43% (active)	38.3%	78.8%	-4.04% (active)	27.8%	31%	-32.8% (active)	57.4%	22.2%
C#Cc1ccc2c(c1)C(c1ccccc1)=NCC(=O)N2C	70.1%	15.6%	74.5%	50.8%	83.8%	58.8%	25%	41.4%	68.5%	18.5%
CC1=C(CN)C2=C(C)C3(CC3)[C@@](C)(O)C(=O)C2=C1	48.5%	111%	96.2%	95.2%	91.6%	72.1%	78.9%	94.8%	87.2%	96.1%
Cc1ccccc1NC(=NCCCN1CC1)Nc1ccccc1C	90.1%	94%	105%	64.4%	85.3%	86.5%	103%	109%	103%	91.3%
CCOC(=O)[C@@H](C)C[C@H](Cc1ccccc1)NC(=O)c1csc([C@@H](C[C@H](C(C)C)N(C)C(=O)CNC(=O)[C@H]2CCCCN2C)OC(C)=O)n1	9.26% (active)	6.73% (active)	76.1%	14.5%	-13.8% (active)	46.6%	5.3% (active)	-8.42% (active)	58.7%	-20.9% (active)
CC(=O)O[C@H](C[C@H](C(C)C)N(C)C(=O)[C@@H](NC(=O)[C@H]1CCCCN1C)C(C)C)c1nc(C(=O)N[C@@H](Cc2ccccc2)C[C@H](C)C(=O)O)c(CCOCc2ccccc2)s1	-9.34% (active)	7.14% (active)	23.3%	9.48% (active)	18.3%	11.6%	-19.8% (active)	-31.5% (active)	54.5%	-29.4% (active)
CC(C)(C)N1CC1C#N (stereo not given)	105%	99%	103%	96.3%	107%	101%	91.4%	103%	105%	110%
C/C(Cc1ccc(Cl)cc1)=C(\c1ccc(OCCN2CCOCC2)cc1)c1ccc(OC(=O)Cc2ccccc2)cc1	107%	79.5%	99%	96.5%	94.7%	95.6%	99.9%	108%	86.1%	89.4%
C/C(CC(C)(C)N1CC1)=N\NC(=O)Nc1cccc2ccccc12	68.2%	78.2%	74.5%	58.3%	39.2%	52.9%	67%	70.3%	86.4%	72.8%
